# Assays:
# Conditions in all cases: concentration: 1 μM, replicates: in singlicate; n = 1
# ERK4 = test system: T1, ERK4
# T1 construct: gene MAPK4
# ERK5 = test system: T2, ERK5
# T2 construct: gene MAPK7
# ERK8 = test system: T3, ERK8
# T3 construct: gene MAPK15
# ERN1 = test system: ERN1
# FAK = test system: T4, FAK
# T4 construct: gene PTK2
# FER = test system: FER
# FES = test system: FES
# FGFR1 = test system: FGFR1
# FGFR2 = test system: FGFR2
# FGFR3 = test system: FGFR3
# FGFR4 = test system: FGFR4
# FGR = test system: FGR
# FLT1 = test system: FLT1
# FLT3-autoinhibited = test system: FLT3-autoinhibited
# FLT3 = test system: FLT3
# FLT4 = test system: FLT4
# FRK = test system: FRK
# FYN = test system: FYN
# GAK = test system: GAK
# GCN2(Kin.Dom.2,S808G) = test system: T5, GCN2(Kin.Dom.2,S808G)
# T5 construct: gene EIF2AK4
# 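Further: KINOMEscan kinase panel screen.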
SMILES,%Inh (ERK4),%Inh (ERK5),%Inh (ERK8),%Inh (ERN1),%Inh (FAK),%Inh (FER),%Inh (FES),%Inh (FGFR1),%Inh (FGFR2),%Inh (FGFR3),%Inh (FGFR4),%Inh (FGR),%Inh (FLT1),%Inh (FLT3-autoinhibited),%Inh (FLT3),%Inh (FLT4),%Inh (FRK),%Inh (FYN),%Inh (GAK),"%Inh (GCN2(Kin.Dom.2,S808G))"
CCc1nc(-c2cccc(N(C)S(=O)(=O)c3ccccc3)c2)c(-c2ccnc(Nc3ccc(N4CCN(C(C)=O)CC4)nc3)n2)s1 [GSK1645895],18%,19%,0%,28%,0%,0%,0%,0%,0%,3%,0%,73%,24%,18%,0%,14%,0%,40%,85%,4%
Cl.O=S(=O)(c1cccc(F)c1)c1ccc(Nc2ncnc3cc(Br)sc23)cc1Cl [GSK306886],44%,4%,0%,11%,0%,14%,13%,0%,0%,16%,30%,24%,20%,0%,0%,98.1%,0%,41%,3%,0%
Cn1ccc2ncnc(Nc3ccc(Oc4cccc(Cl)c4)c(Cl)c3)c21,25%,22%,0%,48%,0%,0%,8%,1%,6%,1%,0%,0%,0%,17%,0%,18%,4%,1%,0%,28%
Cl.c1ccc(Cn2ccc3cc(Nc4ncnc5ccccc45)ccc32)cc1 [GW275568],46%,7%,0%,0%,0%,17%,15%,0%,0%,28%,8%,21%,24%,11%,0%,8%,0%,25%,25%,0%
NC(=O)c1sc(-n2cnc3ccccc32)cc1OCc1ccccc1F [GSK1024306],0%,0%,26%,0%,0%,20%,0%,0%,0%,4%,19%,0%,40%,2%,0%,27%,11%,24%,24%,0%
O=C(c1ccc(-c2cc(-c3c[nH]nc3-c3ccccn3)ccn2)cc1)N1CCCC1 [GW792479],0%,23%,0%,0%,47%,0%,5%,3%,1%,3%,0%,17%,18%,0%,8%,0%,0%,5%,33%,0%
CNc1nccc(-c2c(-c3ccc(F)cc3)ncn2CCCN2CCOCC2)n1 [SB-222516],2%,0%,14%,0%,6%,12%,7%,26%,0%,0%,0%,10%,1%,14%,15%,5%,0%,0%,0%,0%
COc1ccc(Nc2nccc(N3CCC(NC(=O)Nc4ccc5c(c4)OCO5)C3)n2)cc1 (stereo not shown) [GSK1379745],0%,0%,48%,0%,1%,33%,18%,9%,1%,32%,4%,28%,37%,0%,45%,12%,14%,3%,11%,2%
CCc1nc(-c2cccc(C)c2)c(-c2ccnc(NC(=O)c3ccccc3)c2)s1,2%,9%,0%,23%,0%,0%,32%,11%,0%,0%,0%,35%,0%,1%,0%,8%,0%,0%,33%,0%
CN1c2ccc(-c3ccc(C(=O)NCCO)cc3)cc2-c2[nH]ncc2S1(=O)=O,0%,0%,12%,1%,,11%,17%,30%,0%,0%,8%,34%,11%,20%,37%,7%,1%,15%,21%,34%
Cl.Cl.c1ccc(-c2cc3ccncc3cc2OC2CCNCC2)cc1 [GSK1122999],8%,0%,0%,0%,0%,36%,0%,0%,0%,11%,30%,23%,28%,0%,4%,22%,0%,44%,12%,11%
Cc1ccc(C)c(NC(=O)NCCNc2ccnc(Nc3ccc(F)cc3)n2)c1 [GSK1379878],17%,98.4%,0%,0%,0%,17%,0%,0%,14%,0%,0%,4%,24%,0%,0%,0%,0%,0%,0%,0%
CCC(CC)(CC)n1cnc2c(N)ncnc21 [SKF-97620],0%,0%,1%,26%,0%,0%,10%,17%,100%,0%,4%,4%,4%,19%,11%,0%,23%,7%,3%,0%
Oc1ccc2ncnc(Nc3ccc(OCc4ccccc4)cc3)c2c1 [GI262866],0%,0%,57%,19%,0%,0%,0%,0%,0%,0%,66%,4%,29%,0%,60%,21%,0%,7%,0%,15%
CC(C)(C)OC(=O)NC1CCCN(c2cc(-c3ccc4c(N)n[nH]c4c3)nc(N)n2)C1 (stereo not shown) [GSK2286096],23%,29%,0%,7%,0%,0%,0%,0%,4%,22%,14%,4%,9%,0%,0%,0%,2%,26%,42%,0%
Clc1ccc(-c2cc(-c3c[nH]nc3-c3ccccn3)ccn2)cc1 [GW681251],6%,0%,0%,0%,0%,9%,0%,0%,0%,1%,13%,11%,20%,0%,0%,0%,0%,10%,74%,7%

SMILES,%Inh (ERK4),%Inh (ERK5),%Inh (ERK8),%Inh (ERN1),%Inh (FAK),%Inh (FER),%Inh (FES),%Inh (FGFR1),%Inh (FGFR2),%Inh (FGFR3),%Inh (FGFR4),%Inh (FGR),%Inh (FLT1),%Inh (FLT3-autoinhibited),%Inh (FLT3),%Inh (FLT4),%Inh (FRK),%Inh (FYN),%Inh (GAK),"%Inh (GCN2(Kin.Dom.2,S808G))"
Fc1ccc(-c2ncn(CCCNCc3ccccc3)c2-c2ccncc2)cc1,14%,0%,13%,14%,0%,13%,23%,0%,0%,0%,0%,17%,0%,0%,0%,22%,0%,0%,0%,0%
Fc1cccc(COc2ccc(Nc3ncnc4nn5ccccc5c34)cc2Cl)c1 [GW689066],0%,0%,0%,0%,0%,16%,0%,0%,12%,3%,0%,4%,20%,0%,0%,0%,0%,0%,0%,0%
CN1CCC(n2cnc(-c3ccc(F)cc3)c2-c2ccnc(NC3CCNCC3)n2)CC1 [SB-229482],0%,0%,0%,2%,0%,0%,5%,4%,0%,9%,0%,0%,0%,0%,27%,0%,0%,1%,0%,0%
Fc1cccc(COc2ccc(Nc3ncnc4cc[nH]c34)cc2Cl)c1,9%,0%,7%,35%,11%,31%,21%,14%,8%,10%,11%,18%,6%,16%,0%,0%,21%,13%,14%,0%
Fc1cccc(COc2ccc(Nc3ncnc4sc(-c5ccc[nH]5)cc34)cc2Cl)c1 [GW707818],51%,6%,0%,10%,0%,12%,0%,0%,0%,6%,12%,3%,22%,7%,0%,3%,0%,45%,4%,0%
Cl.Fc1ccccc1COc1ccc(Nc2ncnc3ccc(-c4nnc(C(F)(F)F)o4)cc23)cc1Cl [GW424170],13%,0%,0%,2%,0%,18%,0%,0%,0%,8%,0%,6%,18%,0%,0%,3%,0%,0%,0%,0%
O=C(Nc1ccccc1F)NC1CCN(c2ccnc(Nc3ccc(F)cc3)n2)C1 (stereo not shown) [GSK1379722],12%,0%,31%,0%,0%,26%,0%,0%,19%,15%,7%,9%,26%,0%,1%,14%,9%,0%,0%,4%
COc1ccc(NC(=O)Nc2ccc(C)c(-c3ccc(C(=O)Nc4ccncc4)cc3)c2)cc1 [GSK1398475],0%,0%,0%,0%,0%,5%,2%,0%,0%,11%,5%,27%,26%,0%,85%,15%,23%,41%,0%,0%
FC(F)(F)c1cc(Nc2nccc(-c3c(-c4ccc(Cl)cc4)nn4ncccc34)n2)ccc1Cl [GW829351],0%,0%,0%,0%,0%,0%,0%,0%,0%,0%,0%,0%,0%,0%,0%,0%,0%,0%,0%,0%
Cc1cccc(-c2nc(Nc3ccc4[nH]nnc4c3)c3ccccc3n2)n1 [GW867587],0%,0%,0%,0%,0%,0%,0%,0%,0%,0%,0%,0%,0%,0%,0%,0%,0%,0%,0%,0%
CSc1ccc(NC2=C(c3ccccc3Cl)C(=O)NC2=O)cc1 [SB-342411],9%,0%,0%,9%,0%,5%,0%,11%,4%,26%,16%,14%,6%,0%,0%,1%,9%,0%,14%,0%
COc1ccc(-c2oc3ncnc(N)c3c2-c2ccc(OC)cc2)cc1 [SB-589132],27%,0%,0%,18%,0%,5%,0%,0%,3%,0%,3%,43%,21%,18%,13%,12%,17%,46%,48%,41%
FC(F)(F)c1ccc(-c2cc(-c3c[nH]nc3-c3ccccn3)ccn2)cc1 [GW599550],0%,0%,0%,0%,0%,32%,0%,5%,0%,4%,0%,14%,20%,0%,0%,17%,0%,38%,46%,0%
OCCOCCn1ccc2ncnc(Nc3ccc(Oc4cccc(Cl)c4)c(Cl)c3)c21,0%,0%,0%,0%,0%,24%,6%,27%,0%,0%,0%,2%,0%,0%,0%,0%,0%,0%,0%,0%
Cl.c1ccc(Cn2ncc3cc(Nc4ncnc5ccccc45)ccc32)cc1 [GW273749],35%,0%,0%,34%,0%,13%,0%,0%,0%,0%,5%,31%,17%,7%,0%,8%,0%,36%,23%,0%

# Source: publication PMC5540273 (PLoS ONE, 2017)
